Here are results for five molecules from PubChem BioAssay (NCATS).

Structures are written as SMILES. Results filed as inconclusive are left out. Unmarked numbers belong to inactive results. The source made the active and inactive calls. Unless noted, calls follow the shape of the dose curve; as a rule, active = well fitted curve in the direction sought with a large enough effect; inconclusive = small, poorly fitted or top-dose-only effect, or another doubt; inactive = no such curve, though single readings can be large; an effect the other way counts as inactive or inconclusive.

As a reminder, the viability is a read-out of living cells in per cent, often relative to untreated cells.

For test [1], the target named is Aldehyde dehydrogenase, mitochondrial (Homo sapiens) (UniProt P05091). The test can be described thus: qHTS for Inhibitors of the Aldehyde Dehydrogenase Family (ALDH2) Validation screens (AID 2061302; active = well fitted inhibition curve with a large enough effect; title and protocol of this record describe different tests; also: potency is read from the fitted curve at half-maximal effect). Particulars: ALDH inhibition qHTS; series mostly up to 42.6 µM. In general terms: Quantitative high-throughput screening tests each substance at several concentrations.

Test [2] has the same target. In words: qHTS for Inhibitors of the Aldehyde Dehydrogenase Family (ALDH2) Primary screen (AID 2061308).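 Also: plate controls were vehicle for no effect and reference inhibitor for full effect; nearly all actives have a fitted effect of over 55% in size.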 Particulars: ALDH2 enzyme inhibition qHTS, 1536-well; series mostly up to 56 µM.
In test [3] the target is Retinaldehyde dehydrogenase 3 (Homo sapiens) (UniProt P47895). In words: qHTS for Inhibitors of the Aldehyde Dehydrogenase Family (ALDH1A3) Validation screen (AID 2061312). Also: % is scaled to controls: 0 for no effect and ±100 for the full control effect; nearly all actives have a fitted effect of over 45% in size. Particulars: ALDH1A3 enzyme inhibition qHTS validation, fluorescence; series mostly up to 84.7 µM.
For test [4] the target is unchanged. In words: qHTS for Inhibitors of the Aldehyde Dehydrogenase Family (ALDH1A3) Primary screen (AID 2061315).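 Also: plate controls were DMSO vehicle for no effect and reference inhibitor for full effect.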 Particulars: ALDH inhibition qHTS; series mostly up to 56 µM.
Test [5] is described as follows: BET inhibitor-based combinations targeting novel dependencies in MECOM-rearranged (r) AML: UCSD-AML1 cell line (AID 2202235).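 Also: plate controls were DMSO vehicle wells for no effect and blank wells for full effect; nearly all actives have a fitted effect of over 40% in size.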 Particulars: UCSD-AML1 AML cells viability, CellTiter-Glo, 48 h; series mostly up to 46 µM. In short, it runs like this: (§1)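 Cells were plated at 500 per well and exposed to each drug across an 11-point dose range for 48 hr at standard incubator conditions. Viability was read by CellTiter-Glo luminescence, and activity was expressed as AUC and per-cell-line Z-transformed AUC.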
Background: In ATP-based viability assays light output follows the ATP content of the culture.

Test [6] in a line: BET inhibitor-based combinations targeting novel dependencies in MECOM-rearranged (r) AML: AML-194 cell line (AID 2202237;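 also: plate controls were vehicle wells for no effect and wells without cells for full effect; nearly all actives have a fitted effect of over 40% in size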). The settings on record: AML-194 (MECOM-r AML) viability, CellTiter-Glo, 48 h; series mostly up to 46 µM. The procedure, abridged:
(§2)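 500 cells/well; 11-pt dose curve; 48 h, standard incubator; CellTiter-Glo luminescence after 15 min RT; DMSO/empty-well normalization; AUC plus Z-AUC (mean-centered within each line).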

The target of test [7] is Aldehyde dehydrogenase, mitochondrial (Homo sapiens) (UniProt P05091). In words: qHTS for Inhibitors of the Aldehyde Dehydrogenase Family (ALDH2) Confirmatory screens (AID 2061303; active = well fitted inhibition curve with a large enough effect; title and protocol of this record describe different tests; also: nearly all actives have a fitted effect of over 45% in size; also: potency is read from the fitted curve at half-maximal effect). Particulars: ALDH inhibition qHTS; series mostly up to 45.4 µM.
Test [8] can be described thus: qHTS for Inhibitors of the Aldehyde Dehydrogenase Family (ALDH1A2, ALDH1A3, ALDH2, ALDH3A1) (AID 2061307). Also: nearly all actives have a fitted effect of over 50% in size. As to Potency: test system not described further here; potency is read from the fitted curve at half-maximal effect. The settings on record: ALDH inhibition qHTS; series mostly up to 50.3 µM.
The target in test [9] is Retinaldehyde dehydrogenase 3 (Homo sapiens) (UniProt P47895). The test can be described thus: qHTS for Inhibitors of the Aldehyde Dehydrogenase Family (ALDH1A3) Confirmatory screens (AID 2061311). Also: nearly all actives have a fitted effect of over 60% in size. Also: potency is read from the fitted curve at half-maximal effect. The settings on record: ALDH inhibition qHTS; series mostly up to 46 µM.
Test [10] concerns the target Retinal dehydrogenase 2 (Homo sapiens) (UniProt O94788). The test can be described thus: qHTS for Inhibitors of the Aldehyde Dehydrogenase Family (ALDH1A2) Confirmation screens (AID 2061314). Also: nearly all actives have a fitted effect of over 65% in size. Also: potency is read from the fitted curve at half-maximal effect. The settings on record: ALDH1A2 enzyme inhibition qHTS confirmation; series mostly up to 45.9 µM.
Test [11] concerns the target Aldehyde dehydrogenase 1A1 (Homo sapiens) (UniProt P00352). In words: qHTS for Inhibitors of the Aldehyde Dehydrogenase Family (ALDH1A1) Confirmatory screens (AID 2061316). Also: nearly all actives have a fitted effect of over 65% in size. Also: potency is read from the fitted curve at half-maximal effect. Particulars: ALDH inhibition qHTS; series mostly up to 47.3 µM.
A short description of test [12]: BET inhibitor-based combinations targeting novel dependencies in MECOM-rearranged (r) AML: SET-2 cell line (AID 2202231).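 Also: plate controls were DMSO treated cells for no effect and wells without cells for full effect; nearly all actives have a fitted effect of over 35% in size.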 The settings on record: SET-2 AML cells viability, CellTiter-Glo luminescence, 48 h; viability: hits give low values, concentration not given here. The procedure, abridged:
as §2

The nature of test [13]: BET inhibitor-based combinations targeting novel dependencies in MECOM-rearranged (r) AML: OCI-AML3 cell line (AID 2202232).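 Also: plate controls were DMSO vehicle wells for no effect and wells without cells for full effect; nearly all actives have a fitted effect of over 35% in size.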 Particulars: CellTiter-Glo luminescence, 48 h; Potency: OCI-AML3 viability; series mostly up to 46 µM. In short, it runs like this: as §2
The nature of test [14]: BET inhibitor-based combinations targeting novel dependencies in MECOM-rearranged (r) AML: MV-4-11 cell line (AID 2202233).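 Also: plate controls were DMSO for no effect and blank wells for full effect; nearly all actives have a fitted effect of over 45% in size.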 Particulars: MV-4-11 AML viability, CellTiter-Glo luminescence, 48 h; series mostly up to 46 µM. In short, it runs like this: as §1
Test [15] in a line: BET inhibitor-based combinations targeting novel dependencies in MECOM-rearranged (r) AML: HNT-34 cell line (AID 2202234).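 Also: plate controls were vehicle wells for no effect and cell-free wells for full effect; nearly all actives have a fitted effect of over 35% in size.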 Particulars: HNT-34 AML viability, CellTiter-Glo luminescence, 48 h; series mostly up to 46 µM. The procedure, abridged: as §1
The nature of test [16]: BET inhibitor-based combinations targeting novel dependencies in MECOM-rearranged (r) AML: AML-191 cell line (AID 2202236;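 also: plate controls were vehicle wells for no effect and wells without cells for full effect; nearly all actives have a fitted effect of over 35% in size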). The settings on record: AML-191 viability, CellTiter-Glo luminescence, 48 h; series mostly up to 46 µM. The procedure, abridged:
as §2

As for `Cc1ccc(-c2cc(C(F)(F)F)nn2-c2ccc(S(N)(=O)=O)cc2)cc1`, the Potency entry in test [1], in test [2], in test [3], in test [4], in test [5] and in test [6] was “inactive” in each case.

As to `CC(C)NCC(O)c1ccc(O)c(O)c1` (configuration not stated), the Potency entry in test [1], in test [7], in test [8], in test [9], in test [3] and in test [10] was “inactive” in each case. Further, the Potency result in [11], in test [13], in [14], in test [15], in test [16] and in [6] was “inactive” each time. Also, in test [12], the viability is 106%.

Turning to `CCC(NC(C)C)C(O)c1ccc(O)c(O)c1` (configuration not stated), the Potency entry in test [1], in [7], in [8], in [9] and in test [10] was “inactive” in each case.

Take `CC(C)(C)OC(=O)N1CCC(c2ccc(NCc3ccc(-c4ccc(C#N)cc4)o3)cc2)CC1`: the Potency in test [1] is 0.355 µM (active); in test [7] it was 0.112 µM (active); in test [8] it was 0.896 µM (active); in [9] it was 3.16 µM (active); in test [10] it was 8.91 µM (active); in [11] it was 12.7 µM (active). Besides, the Potency entry in test [4] is “inactive”.

On to `CC(C)(C)OC(=O)N1CCN(c2ccc(NCc3ccc(-c4ccc(C#N)cc4)o3)cn2)CC1`, for which the Potency is 0.398 µM (active) in test [1]; 0.0357 µM (active) in test [7]; 6.31 µM (active) in [8]; 7.08 µM (active) in [9]; 2.25 µM (active) in test [11]. For the same molecule, the Potency result in test [4] was “inactive”.
